LYPLA2 counter – counter-screen for PME1 inhibitors: inhibitors of human LYPLA2; AID 2177; inhibition, % at 5.9 µM; 320,000 tested, 0.38% active; O95372; recombinant LYPLA2, FP-Rh probe fluorescence polarization;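 active = inhibition above the screen-wide mean plus 3 SD, limit set per campaign, cut at about 26% in these data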
LYPLA1 inh – counter-screen for PME1 inhibitors: inhibitors of human LYPLA1; recombinant LYPLA1, FP-Rh probe fluorescence polarization; inhibition, % at 5.9 µM; O75608; 320,000 tested, 0.16% active; AID 2174;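 active = inhibition above the mean of all tested compounds plus 3 SD, set per campaign, cut at about 14% in these data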;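 also: inhibitors block serine hydrolase probe labeling of LYPLA1 so polarization falls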
Target sequence (O75608 whole entry, looked up): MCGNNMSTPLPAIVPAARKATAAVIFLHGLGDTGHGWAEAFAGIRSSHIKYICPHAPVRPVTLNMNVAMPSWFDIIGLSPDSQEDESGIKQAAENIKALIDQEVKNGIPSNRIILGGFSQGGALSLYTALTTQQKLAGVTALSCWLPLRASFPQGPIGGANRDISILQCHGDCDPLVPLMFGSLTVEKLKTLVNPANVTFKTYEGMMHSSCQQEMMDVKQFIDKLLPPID
GSTO1 counter – counter-screen for RBBP9 inhibitors: inhibitors of human GSTO1; 300,000 tested, 1.1% active; inhibition, % at 5.96 µM; recombinant GSTO1, activity-based probe fluorescence polarization; AID 1974;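 active = inhibition above the campaign mean inhibition plus 3 SD, cut at about 35% in these data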
PAD4 inh – inhibitors of human PAD4; Q9UM07; recombinant PAD4, RCA probe fluorescence polarization; inhibition, % at 6.36 µM; 330,000 tested, 0.41% active;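 active = percent inhibition above a cutoff equal to the mean of all tested compounds plus 3 SD, cut at about 15% in these data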
Fam108B inh – blocks mouse Fam108B hydrolase in RBBP9 counter-screen. AID 1947. recombinant Fam108B, FP-Rh probe fluorescence polarization. inhibition, % at 9.51 µM. 300,000 tested, 0.33% active;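 active = inhibition above the screen mean inhibition plus 3 SD, computed separately per campaign, cut at about 18% in these data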;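 also: inhibitors lower polarization as less probe binds the enzyme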
PME-1 primary – PME-1 (human) inhibition; Q9Y570; recombinant PME-1, FP-Rh probe fluorescence polarization; inhibition, % at 5.9 µM; 320,000 tested, 0.53% active; AID 2130;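 active = inhibition above the campaign mean of all compounds plus 3 SD, cut at about 26% in these data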;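 also: competitive labeling of PME-1 active site by serine hydrolase directed probe; inhibitors block probe labeling so polarization falls and inhibition rises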
Target sequence (Q9Y570 whole entry, looked up): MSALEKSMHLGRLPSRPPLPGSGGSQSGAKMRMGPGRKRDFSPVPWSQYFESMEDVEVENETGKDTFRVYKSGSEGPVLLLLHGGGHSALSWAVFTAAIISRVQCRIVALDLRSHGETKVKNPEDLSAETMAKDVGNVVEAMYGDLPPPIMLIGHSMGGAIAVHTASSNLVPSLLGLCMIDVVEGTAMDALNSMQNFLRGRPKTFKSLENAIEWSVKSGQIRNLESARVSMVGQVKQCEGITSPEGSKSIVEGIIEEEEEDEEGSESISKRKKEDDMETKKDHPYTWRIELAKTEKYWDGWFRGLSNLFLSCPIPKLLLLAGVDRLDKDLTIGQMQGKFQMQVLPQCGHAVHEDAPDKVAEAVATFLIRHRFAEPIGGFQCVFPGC
Fam108b inh conf – Fam108b (mouse) hydrolase inhibition, confirmation assay; shares compounds with Fam108B inh; recombinant Fam108b, FP-Rh probe fluorescence polarization; inhibition, % at 9.51 µM; 930 tested, 44% active;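 active = inhibition above a limit from the primary screen, the mean over all compounds plus 3 SD, cut at about 19% in these data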;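 also: inhibitors free the probe so polarization falls as inhibition rises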
Fam108b ABPP HTS – mouse ABHD17B inhibition. 260 tested, 44% active. inhibition, % at 20 µM. shares compounds with Fam108B inh. AID 588649. recombinant Fam108b, gel-based ABPP, fluorophosphonate probe; in the data active = inhibition above about 40%
GSTO1 confirm – GSTO1 (human) inhibition, confirmation; AID 2176; 2,400 tested, 54% active; recombinant GSTO1, probe fluorescence polarization; inhibition, % at 5.96 µM; shares compounds with GSTO1 counter;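 active = inhibition above the primary screen's cutoff, its mean inhibition plus 3 SD, cut at about 35% in these data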;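 also: loss of polarization as inhibitors block binding of rhodamine sulfonate ester activity probe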
A number is an active result; 0 = inactive; - = not tested or not shown; + = active, no number. A selection: hits, their analogues and other compounds. The true share with any hit is near 1.8%.

SMILES | LYPLA2 counter | LYPLA1 inh | GSTO1 counter | PAD4 inh | Fam108B inh | PME-1 primary | Fam108b inh conf | GSTO1 confirm | others
CCCCNCc1cc2ccccc2o1 | 0 | 0 | 0 | 0 | 0 | 0 | - | -
c1coc(-c2nnc(-c3ccco3)nn2)c1 | 0 | 0 | 67.8 | 0 | 21.9 | 0 | 0 | 37.8
O=[N+]([O-])c1cc([N+](=O)[O-])c2c(=Nc3ccccc3)n(-c3ccccc3)n(O)c2c1 | 0 | 0 | 46 | 0 | 19 | 0 | 27 | 63
COc1ccc(NN=C(C=NO)C(=O)c2ccc(OC)cc2)cc1 | - | - | - | - | - | - | - | - | Fam108b ABPP HTS=0
Cc1nn(-c2ccccc2)c2c1C(c1ccc([N+](=O)[O-])cc1)C(C#N)=C(N)O2 (stereo not drawn) | 0 | 0 | 0 | 0 | 0 | 0 | - | -
O=C(N/N=C/c1ccc(N2CCOCC2)c([N+](=O)[O-])c1)c1ccc(F)cc1 | 0 | 0 | 0 | 0 | 0 | 0 | - | -
N#CC(C(=O)O)=C1CCCC1 | 0 | 0 | 0 | 0 | 0 | 0 | - | -
CC(C)=C1C(=O)NN(c2cccc(Cl)c2)C1=O | 0 | 0 | 0 | 0 | 0 | 0 | - | -
CCOc1ccc(CCNC(=O)c2ccc3c(=O)[nH]c4c(C(=O)NC(C)C)sc(=S)n4c3c2)cc1 | 0 | 0 | 0 | 0 | 0 | 0 | - | -
Cc1cc(C(=O)CSc2nnnn2C)c(C)n1-c1cccc(F)c1 | 0 | 0 | 0 | 0 | 0 | 0 | - | -
O=S(=O)(c1cc(O)ccc1O)c1cccc2c(S(=O)(=O)c3cc(O)ccc3O)cccc12 | 0 | 0 | 64.3 | 0 | 36.3 | 0 | 31.6 | 0 | Fam108b ABPP HTS=55.0
CC(C)[n+]1ccn(C2=C([O-])c3ccccc3C(=O)/C2=N\S(=O)(=O)c2ccccc2)c1 | 0 | 0 | 61 | 0 | 0 | 0 | - | 57
CCN(c1ccccc1)S(=O)(=O)c1ccc(Cl)c(NC(=O)COC(=O)c2ccc(O)cc2)c1 | 0 | 0 | 0 | 0 | 0 | 0 | - | -
O=C(O)C1Nc2c(O)cccc2C2C=CCC12 (stereo not drawn) | 0 | 0 | 60.6 | 0 | 65.7 | 0 | 56.6 | 51.9
COc1ccc(SC[C@H](CC(C)C)N2CCN(CCc3ccccc3)CCC2=O)cc1 | 0 | 0 | 0 | 0 | 0 | 0 | - | -
O=C1NC(=S)N/C1=C/c1cc2c(cc1[N+](=O)[O-])OCO2 | 0 | 0 | 82.6 | 0 | 46.6 | 0 | 0 | 0
CCOC(=O)c1ccc(NC2=CC(=O)C(=O)c3ccccc32)cc1 | 0 | 0 | 77 | 0 | 19 | 0 | 30 | 87 | Fam108b ABPP HTS=0
COc1cc(/C=N/N(C)c2ccccc2)cc(Cl)c1O | 0 | 0 | 0 | 0 | 0 | 0 | - | -
CCCc1nc2ccc(NC(C)=O)cc2c(=O)n1Cc1ccccc1Cl | 0 | 0 | 0 | 0 | 0 | 0 | - | -
Cc1c(/C=N/NC(=O)C(NC(=O)c2ccc3c(c2)OCO3)C(C)C)c2ccccc2n1C (stereo not drawn) | 0 | 0 | 0 | 0 | 0 | 0 | - | -
Cc1ccc(NC(=O)/C(C#N)=C(\N)C(Cl)(Cl)Cl)nc1 | 0 | 0 | 47 | 0 | 21 | 0 | 23 | 76
CN(C)CCNS(=O)(=O)c1ccc(N2CCc3ccccc32)c([N+](=O)[O-])c1 | 0 | 0 | 0 | 0 | 0 | 0 | - | -
CN(C)S(=O)(=O)c1cccc(NC(=O)c2c[nH]c3ccccc23)c1 | 0 | 0 | 0 | 0 | 126 | 0 | 0 | -
CCc1nnc(NC(=O)CSc2nc3c(C)cccc3[nH]2)s1 | 0 | 0 | 36 | 0 | 0 | 0 | - | -
CCOc1cc(C2Nc3cccc4cccc(c34)N2)ccc1O | 0 | 0 | 0 | 0 | 63 | 0 | 24 | -
SMILES | LYPLA2 counter | LYPLA1 inh | GSTO1 counter | PAD4 inh | Fam108B inh | PME-1 primary | Fam108b inh conf | GSTO1 confirm | others
Cc1cc(C)c(C)c(C(=O)COC(=O)CNC(=O)CNC(=O)c2ccco2)c1C | 0 | 0 | 0 | 0 | 0 | 0 | - | -
Cn1cc(CN2CCN(Cc3ccccc3)CC2)c(-c2cccc(Cl)c2)n1 | 0 | 0 | 0 | 0 | 0 | 0 | - | -
CN1c2ccccc2C(C)(C)C12C=Nc1c(ccc3ccccc13)O2 (stereo not drawn) | 0 | 0 | 90 | 0 | 31 | 0 | 0 | 0
Nc1ccc(N)c(C(=O)O)c1 | 0 | 0 | 57.0 | 0 | 56.9 | 0 | 45.0 | 0 | Fam108b ABPP HTS=0
CC1=NN(c2cccc([N+](=O)[O-])c2)C(=O)C1 | 0 | 0 | 0 | 0 | 0 | 0 | - | -
COc1ccc(C(C)(C)C)cc1NC(=O)C1C2C=CC(C2)C1C(=O)O (stereo not drawn) | 0 | 0 | 0 | 0 | 0 | 0 | - | -
COc1ccc(Cl)cc1Nc1nc(-c2sc(NC(=O)c3ccccc3)nc2C)cs1 | 0 | 0 | 0 | 0 | 0 | 0 | - | -
O=C(NCc1ccccc1)c1sc(=S)n2c1[nH]c(=O)c1ccccc12 | 0 | 0 | 0 | 0 | 40 | 0 | 55 | - | Fam108b ABPP HTS=0
CC(C)(C)N1C(=O)Cc2c1nc(N)c1c(N)nc(N3CCCCC3CO)c(C#N)c21 (stereo not drawn) | 0 | 0 | 90.7 | 0 | 39.8 | 0 | 90.5 | 88.3
O=C1/C(=C/C=C/c2ccco2)SC(=S)N1c1ccc(O)cc1 | 0 | 0 | 45.9 | 0 | 19.4 | 0 | 0 | 0
CCN(c1ccccc1)S(=O)(=O)c1ccc(Cl)c(NC(=O)COC(=O)c2cc(O)c3ccccc3c2O)c1 | 0 | 0 | 51.2 | 25.9 | 19.6 | 39.8 | 47.8 | 0
O=C(O)c1ccc(Cl)c2c1C1C=CCC1C(c1ccccn1)N2 (stereo not drawn) | 0 | 0 | 0 | 0 | 0 | 0 | - | -
CC(OC(=O)/C=C/c1ccco1)C(=O)NC1CCCCC1C (stereo not drawn) | 0 | 0 | - | 0 | - | 0 | - | -
O=C1C(=O)c2ccc(-c3ccccc3)cc2-c2ccccc21 | 0 | 0 | 87.4 | 0 | 54.4 | 0 | 69.3 | 90.6 | Fam108b ABPP HTS=0
CCc1ccc(-c2cc3c(=O)n(CC(=O)NCCCN4CCN(CC)CC4)nc(C)n3n2)cc1 | 0 | 0 | 0 | 0 | 0 | 0 | - | -
CC1CC(=O)c2c(cc3c(-c4c(O)cc(O)c5c(O)c6c(cc45)OC(C)CC6=O)c(O)cc(O)c3c2O)O1 (stereo not drawn) | 0 | 0 | 62.0 | 0 | 53.7 | 0 | 65.9 | 73.1 | Fam108b ABPP HTS=0
COc1ccc(OCCn2cc(/C=N/NC(=O)c3ccncc3)c3ccccc32)cc1 | 39 | 0 | 0 | 0 | 0 | 32 | - | -
CCOC(=O)[C@H]1[C@H]2COc3cc(OC)ccc3[C@@H]2N2C(=O)c3cc(OC)ccc3NC(=O)[C@@]12C | 0 | 0 | 0 | 0 | 0 | 0 | - | -
Cc1[nH]c2ccccc2c1C(=O)C(=O)N1CCN(c2ccccc2F)CC1 | 0 | 0 | 0 | 0 | 0 | 0 | - | -
O=[N+]([O-])c1ccc(O)c(-c2nc(-c3ccccc3)c(-c3cccs3)[nH]2)c1 | 0 | 0 | 0 | 0 | 26 | 0 | 0 | -
NC(=O)c1ccc(N=C2C(=O)Nc3ccc([N+](=O)[O-])cc32)cc1 | 0 | 0 | 71.5 | 0 | 24.4 | 0 | 0 | 0
